From PubChem BioAssay AID720641 (ICCB-Longwood Screening Facility, Harvard Medical School, 2013)
Several values for one entry are separate records, joined by “and”; a condition that tells them apart may be missing. Equal values may be shown once. The campaign covered roughly 170,000 compounds. About 900 (0.53%) were called active.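 How the source made its calls: active means relative growth at most 50% at the other temperature and 20+ points below 30 °C, or under 10% at both; inactive means the rest, inconclusive results apart.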 The entries come from a sample that favours actives as a whole.

Test: S. aureus growth inhibition at 42 and 30 °C, primary screen, LtaS inhibitor project, RN4220, two temperatures (AID 720641)
Settings: OD600, 20 h, 42 °C, stronger effect = lower value

Row | SMILES | relative growth | relative growth (measured here: growth at 30 °C)
1 | CSCc1nnc(NC(=O)c2ccc(S(=O)(=O)N3CCCCC3C)cc2)o1 (stereo unspecified) | 0.19% (active) | -0.08%
2 | O=C(Cc1n[nH]c(=O)c2ccccc12)N/N=C/c1ccc(-c2ccc(Br)cc2)o1 | 95.6% (inactive) | 86.9%
3 | CC(=O)Nc1ccc2nc3c(cc2c1)[nH]c1ccccc13 | 114% (inactive) | 93.5%
4 | C=CCNC(=O)c1ccc(S(=O)(=O)N(CC)c2ccccc2)cc1 | 99.8% (inactive) | 91%
5 | CCOC(=O)CSc1ccccn1 | 94.9% (inactive) | 101%
6 | N#Cc1ccc(OCC(=O)N=Nc2[nH]c(N)c3ccccc23)cc1 | 104% (inactive) | 101%
7 | CCOC(=O)c1c(NC(=O)C(F)(F)F)sc2c1CCCC2 | 101% (inactive) | 93.2%
8 | COCCNC(=O)c1cc(-c2cccc(Cl)c2)on1 | 92.5% (inactive) | 110%
9 | CSc1n[nH]c(-c2ccco2)n1 | 101% (inactive) | 107%
10 | Sc1ccc2ccccc2c1 | 82.2% (inactive) | 91%
11 | CCOC(=O)c1c(C)csc1NC(=O)CC(=O)C(F)(F)F | 2.75% (active) | 4.35%
12 | CN(C)[C@@H]1C(=O)C(C(N)=O)=C(O)[C@@]2(O)C(=O)C3=C(O)c4c(O)ccc(Cl)c4[C@@H](O)[C@H]3C[C@@H]12 | -0.41% (active) | -1%
13 | NC(=O)C1CCN(C(=O)CSc2ccc3ccccc3c2)CC1 | 84.3% (inactive) | 94.8%
14 | CCOC(=O)N1CCN(CC(=O)NCCc2ccc(Cl)cc2Cl)CC1 | 90.9% (inactive) | 81.3%
15 | COc1cc(/C=C/C(=O)OCC(N)=O)ccc1OCC#N | 46.3% (active) | 78.8%
16 | CC(C)(C)c1cc(Cl)c(O)c(NC(=O)c2cncc(Br)c2)c1 | 112% (inactive) | 87.7%
17 | Cc1ccc(Nc2c(-c3ccc(C)s3)nc3ccccn23)cc1 | 107% (inactive) | 89.8%
18 | CC(C)n1c(CCC(=O)O)ccc1-c1ccc(F)cc1 | 126% (inactive) | 97.4%
19 | CCCCNC(=O)c1cc(-c2ccc(Cl)c(Cl)c2)on1 | 100% (inactive) | 88%
20 | Cc1cccc(C)c1Nc1c(-c2ccccc2O)nc2ncccn12 | 99.7% (inactive) | 86.4%
21 | O=C(Nc1ccc(Cl)c(Cl)c1)Nc1ccnn1C1CCCCC1 | -0.5% (active) | -0.69%
22 | CCn1c(CSc2nc3ccccc3s2)nnc1SC(C)C(=O)Nc1ccc(N(C)C)cc1 (stereo unspecified) | 116% (inactive) | 97.9%

Row | SMILES | relative growth | relative growth (measured here: growth at 30 °C)
23 | Cc1ccc2nc(COC(=O)Cn3[nH]c(=O)c4ccccc4c3=O)cc(=O)n2c1 | 78.6% (inactive) | 90.7%
24 | CC(=O)N1CC=C(c2ccc(O)cc2)CC1 | 37.5% (inactive) | 31.2%
25 | CCOC(=O)c1cnc(SCSc2nc3ccccc3s2)nc1N | 86.4% (inactive) | 87%
26 | O=C(Oc1ccc2oc(=O)sc2c1)c1ccccc1 | 92.5% (inactive) | 94%
27 | c1ccc(-c2nc3ccccc3nc2N2CCCC2)cc1 | 97.9% (inactive) | 98.8%
28 | O=C(O)CCCC(=O)Nc1cc(C(F)(F)F)cc(C(F)(F)F)c1 | 101% (inactive) | 71.5%
29 | CSCCC(=O)Nc1nc2ccccc2[nH]1 | 113% (inactive) | 87.5%
30 | CC(C)(C)C(=O)Nc1ccc(Br)cc1 | 109% (inactive) | 84.5%
31 | COc1ccc(-c2csc3ncnc(NCCSCc4ccco4)c23)cc1 | 67.1% (inactive) | 66.9%
32 | Cc1onc(-c2ccccc2)c1C(=O)Nc1cccc(C(F)(F)F)c1 | 113% (inactive) | 87.3%
33 | CS(=O)(=O)NCCNc1cc(-c2ccccc2)nc2ccccc12 | 99.5% (inactive) | 72.5%
34 | Cc1oc2c(F)c(F)c(F)c(F)c2c1S(=O)(=O)Nc1cccc(C(F)(F)F)c1 | 8.52% (active) | 1.85%
35 | Cc1cccc(Nc2cc(C)nc(-n3nc(C)cc3C)n2)c1 | -0.22% (active) | -0.24%
36 | CC1(C)S[C@@H]2[C@H](N=CN3CCCCCC3)C(=O)N2[C@H]1C(=O)O | 93.7% (inactive) | 82.3%
37 | COCCCn1c(C)cc(C(=O)CSc2ncnc3ccccc23)c1C | 136% (inactive) | 92.1%
38 | Nc1ccc(C(=O)Nc2ccc(C(=O)O)cc2N)cc1 | 108% (inactive) | 98.5%
39 | COc1ccc2c(c1)NC(c1ccccc1)c1cccn1-2 (stereo unspecified) | 69.2% (inactive) | 62.6%
40 | CC(=O)Oc1cccc2c1OC(C)(C)C2 | 117% (inactive) | 99.9%
41 | Clc1ccc(C(Cn2ccnc2)OCc2ccsc2Cl)c(Cl)c1 (stereo unspecified) | -0.03% (active) and -0.62% (active) | 0.13% and 0.06%
42 | COc1ccc(N=C2SCCCN2C(=O)C2CCCC2)cc1OC | 94.4% (inactive) | 86%
43 | CCCCc1c(COC)nc(-c2ccc(Cl)cc2)[nH]c1=O | 122% (inactive) | 53%
44 | Cc1c2cn[nH]c(=O)c2c(C)n1Cc1ccccc1 | 88.3% (inactive) | 75.2%

Row | SMILES | relative growth | relative growth (measured here: growth at 30 °C)
45 | COc1ccccc1NC(=O)Oc1ccc2ccncc2c1 | 105% (inactive) | 97.9%
46 | O=C(Nc1cccc(Cl)c1)Nc1ccccn1 | 61.4% (inactive) | 70%
47 | Cc1ccc(OC(=O)c2cc3ccccc3o2)cc1 | 0.01% (active) | -0.88%
48 | CO/N=C(/C(=O)N[C@@H]1C(=O)N2C(C(=O)O)=C(CSc3nc(=O)c(O)nn3C)CS[C@H]12)c1csc(N)n1 | -0.87% (active) | -0.54%
49 | COc1ccccc1CNC(=O)CNC1CCCCC1 | 96.2% (inactive) | 90%
50 | CNC(=O)C1CCN(S(=O)(=O)c2c(C)noc2/C=C/c2cccc(C)c2)CC1 | 107% (inactive) | 81.4%
51 | CC(C)CC(=O)n1c(=O)oc2ccccc21 | 96.6% (inactive) | 101%
52 | NC(=O)c1oc2ccccc2c1NC(=O)Cc1ccc(Cl)cc1 | 89.8% (inactive) | 77.5%
53 | Cn1c(NCc2ccccc2)nc2ccccc21 | 105% (inactive) | 64.6%
54 | O=C(Nc1nnc(C2CC2)s1)c1cc(Cl)sc1Cl | 77.4% (inactive) | 68.7%
55 | CO[C@@H]1[C@@H](OC(N)=O)[C@H](O)[C@H](Oc2ccc3c(O)c(NC(=O)c4ccc(O)c(CC=C(C)C)c4)c(=O)oc3c2C)OC1(C)C | -0.38% (active) | 0.14%
56 | Cc1ccc(NC(=O)c2nc(S(=O)(=O)Cc3cccc(C)c3)ncc2Cl)cc1 | 8.42% (active) | 21.7%
57 | COc1ccccc1CN=C(C)c1ccccc1O | 101% (inactive) | 99.1%
58 | CCOC(=O)c1cc2oc(C)cc2n1CCCN1C(=O)c2ccccc2C1=O | -0.65% (active) | -0.53%
59 | O=C(CN1C(=O)/C(=C/c2ccccc2)Sc2ccccc21)N1CCCC1 | 109% (inactive) | 98.3%
60 | COC(=O)c1ccc(C)c(NS(=O)(=O)c2ccc3c(c2)c(=O)sn3C)c1 | 0.12% (active) | 0.2%
61 | O=C(Sc1nc(-c2ccccc2)c(-c2ccccc2)[nH]1)c1cccs1 | 84.6% (inactive) | 74.2%
62 | Oc1ccc(-c2cccc(-c3ccc(O)cc3)c2)cc1 | 97.5% (inactive) | 59.9%
63 | O=C(c1ccco1)N1CCN(C(=O)c2cc3c(s2)CCCC3)CC1 | 96.3% (inactive) | 87.5%
64 | CC1=CC(=O)C=CC1=N/C(=N\S(=O)(=O)c1ccc(C)cc1)c1ccccc1 | 104% (inactive) | 57.7%
65 | CC(C)NC(=O)COc1ccc(-c2nn(C)c(=O)c3ccccc23)cc1 | 92.3% (inactive) | 86.8%
66 | Cc1cc(SCc2ccc(F)cc2)c(C)cc1Cl | 105% (inactive) | 102%

Row | SMILES | relative growth | relative growth (measured here: growth at 30 °C)
67 | CCCCN(CC)S(=O)(=O)c1ccc(C(=O)Nc2nnc(-c3ccc(Cl)s3)o2)cc1 | 0.22% (active) | 0.29%
68 | CN(C)C(=O)c1csc(C2COc3ccccc3O2)n1 (stereo unspecified) | 93.5% (inactive) | 87.9%
69 | CC(C)=CCOc1ccc2c3c(c(=O)oc2c1C)CCCC3 | 97.9% (inactive) | 97.1%
70 | Cc1ccc(-n2c(C)ccc2C)cc1 | 97.4% (inactive) | 101%
71 | CN(C)/N=C/c1ccc(OC(=O)c2ccco2)cc1 | 91.3% (inactive) | 89.5%
72 | CCn1nc(C(=O)OCCCCN2C(=O)c3ccccc3C2=O)c2ccccc2c1=O | 98.7% (inactive) | 94.4%
73 | COc1ccc(OCCN2C(=O)c3ccccc3S2(=O)=O)cc1 | 102% (inactive) | 95%
74 | CCN(Cc1ccccc1)C(=O)c1cc2sccc2n1Cc1ccccc1 | 108% (inactive) | 88.4%
75 | CCCNc1ncnc2onc(-c3ccc(F)cc3)c12 | 90.2% (inactive) | 91%
76 | c1ccc(NC2CCCCC2)cc1 | 104% (inactive) | 103%
77 | O=C(NCC12CC3CC(CC(C3)C1)C2)c1cc(-c2ccccc2O)no1 | 105% (inactive) | 101%
78 | CC(Sc1ncnc2ccccc12)C(=O)Nc1cccc(C(F)(F)F)c1 (stereo unspecified) | 115% (inactive) | 80.8%
79 | O=C(Nc1c[nH]c2ccccc12)NC1CCCC1 | 103% (inactive) | 62.5%
80 | CSc1nnc(NC(=O)c2nc(S(=O)(=O)Cc3ccc(F)cc3)ncc2Cl)s1 | 93.7% (inactive) | 90.3%
81 | Cc1ccccc1OCC(=O)Nc1cc(Sc2ccccn2)cc(S(=O)(=O)c2ccccc2)c1 | 103% (inactive) | 88.5%
82 | CCOC(=O)Nc1sccc1C(N)=O | 106% (inactive) | 101%
83 | O=C(NCCSc1ccccc1)c1cccnc1Oc1ccccc1 | 115% (inactive) | 76.2%
84 | Cc1ccccc1OCc1nc(C#N)c(NC(C)c2ccccc2)o1 (stereo unspecified) | 82.4% (inactive) | 79.9%
85 | O=C(Cn1cc(C(F)(F)F)cc(Cl)c1=O)Nc1ncccn1 | 94.1% (inactive) | 94.7%
86 | CCN(CC(=O)NCc1ccc(Cl)cc1)C(=O)c1c(C)noc1C | 84.2% (inactive) | 95.1%
87 | CC(NCc1ccc(OC(F)F)cc1OC(F)F)c1ccc(-n2ccnc2)cc1 (stereo unspecified) | 101% (inactive) | 92.4%
88 | Oc1c(Cl)cc(Cl)c(Cl)c1Cc1c(O)c(Cl)cc(Cl)c1Cl | -0.02% (active) | -0.87%
